Our source for the normalized growth values is PubChem BioAssay AID1159580 (chemical genetic matrix, 2015).

Out of some 5,500 compounds screened, about 2,000 (36%) were called active. Inconclusive results (about 18%) are left out. This is one part of the list. Unmarked numbers belong to inactive results. No stated cut-off is given here; in the data, active means normalized growth mostly below about 0.91 (no sharp cut-off); inconclusive means no clear call, values can overlap the other calls; inactive means mostly above about 0.92.

The nature of the assay: chemical genetic growth profiling, strain panel (AID 1159580).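 Further: tested at 20 µM; growth read once vehicle control cultures reached saturation at 30 °C; 1 = growth at the plate median or of vehicle wells; lower values mean less growth of the strain.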 Particulars: growth OD.
[1] abbreviates: S. cerevisiae deletion strains, locus YGR078C, strain PAC10, active compounds read low.
[2] abbreviates: S. cerevisiae deletion strains, locus YGR229C, strain SMI1, active compounds read low.
Where [3] appears, read: S. cerevisiae deletion strains, locus YMR307W, strain GAS1, active compounds read low.
Setting [4] is: S. cerevisiae deletion strains, locus YPL241C, strain CIN2, active compounds read low.
The mark [5] stands for this setting: S. cerevisiae deletion strains, locus YAL013W, strain DEP1, active compounds read low.
The mark [6] stands for this setting: S. cerevisiae deletion strains, locus YBR229C, strain ROT2, active compounds read low.
Setting [7] is: S. cerevisiae deletion strains, locus YDL101C, strain DUN1, active compounds read low.
Setting [8] is: S. cerevisiae deletion strains, locus YDR150W, strain NUM1, active compounds read low.
Where [9] appears, read: S. cerevisiae deletion strains, locus YEL061C, strain CIN8, active compounds read low.
[10] abbreviates: S. cerevisiae deletion strains, locus YHR030C, strain SLT2, active compounds read low.
[11] abbreviates: S. cerevisiae deletion strains, locus YHR087W, strain rtc3, active compounds read low.
The mark [12] stands for this setting: S. cerevisiae deletion strains, locus YJL187C, strain SWE1, active compounds read low.
The mark [13] stands for this setting: S. cerevisiae deletion strains, locus YJR043C, strain POL32, active compounds read low.
The mark [14] stands for this setting: S. cerevisiae deletion strains, locus YJR075W, strain HOC1, active compounds read low.
[15] abbreviates: S. cerevisiae deletion strains, locus YLR039C, strain RIC1, active compounds read low.
Setting [16] is: S. cerevisiae deletion strains, locus YLR058C, strain SHM2 (second series), active compounds read low.
[17] abbreviates: S. cerevisiae deletion strains, locus YLR085C, strain ARP6, active compounds read low.
The mark [18] stands for this setting: S. cerevisiae deletion strains, locus YLR262C, strain YPT6, active compounds read low.
Setting [19] is: S. cerevisiae deletion strains, locus YML094W, strain GIM5, active compounds read low.
[20] abbreviates: S. cerevisiae deletion strains, locus YMR219W, strain ESC1, active compounds read low.
The mark [21] stands for this setting: S. cerevisiae deletion strains, locus YMR263W, strain SAP30, active compounds read low.
Where [22] appears, read: S. cerevisiae deletion strains, locus YNL153C, strain GIM3, active compounds read low.
[23] abbreviates: S. cerevisiae deletion strains, locus YNL298W, strain CLA4 (second series), active compounds read low.
The mark [24] stands for this setting: S. cerevisiae deletion strains, locus YNL322C, strain KRE1, active compounds read low.
[25] abbreviates: S. cerevisiae deletion strains, locus YNR030W, strain Alg12, active compounds read low.
[26] abbreviates: S. cerevisiae deletion strains, locus YOL006C, strain TOP1, active compounds read low.
Where [27] appears, read: S. cerevisiae deletion strains, locus YPL055C, strain LGE1, active compounds read low.
Where [28] appears, read: S. cerevisiae deletion strains, locus YPR135W, strain CTF4, active compounds read low.

On to `O=C(c1cc(O)c(O)c([N+](=O)[O-])c1)c1ccccc1F`, for which the normalized growth is 0.964 (S. cerevisiae deletion strains, locus YAL040C, strain CLN3, active compounds read low); 0.953 (S. cerevisiae deletion strains, locus YCL061C, strain MRC1 (second series), active compounds read low); 0.98 (S. cerevisiae deletion strains, locus YDR363W, strain ESC2, active compounds read low); 0.978 (S. cerevisiae deletion strains, locus YER002W, strain NOP16, active compounds read low); 0.977 under setting [1]; 0.886 under setting [2]. In addition, the normalized growth runs as follows: under setting [3], 0.966; (S. cerevisiae deletion strains, locus YNL175C, strain NOP13, active compounds read low) 0.985; (S. cerevisiae deletion strains, locus YNL197C, strain WHI3, active compounds read low) 0.97; (S. cerevisiae deletion strains, locus YNL224C, strain SQS1, active compounds read low) 0.969; (S. cerevisiae deletion strains, locus YOR083W, strain WHI5 (second series), active compounds read low) 0.996; under setting [4], 0.99.
For the compound `Cc1ccc(C(=O)c2ccccc2[N+](=O)[O-])cc1`, the normalized growth runs as follows: under setting [5], 0.989; under setting [6], 0.99; under setting [7], 0.983; under setting [8], 0.957; under setting [9], 0.979; under setting [1], 0.982. Also, the normalized growth runs as follows: under setting [10], 0.797; under setting [11], 0.964; under setting [12], 0.987; under setting [13], 0.99; under setting [14], 0.943; under setting [15], 0.913. Moreover, the normalized growth runs as follows: under setting [16], 0.995; under setting [17], 0.9; under setting [18], 0.948; under setting [19], 0.96; under setting [20], 0.98; under setting [21], 0.98. The normalized growth was 0.622 (active) under setting [3]; 1.01 (S. cerevisiae deletion strains, locus YNL128W, strain TEP1, active compounds read low); 0.954 under setting [22]; 0.934 under setting [23]; 0.997 under setting [24]; 0.939 under setting [25]. In addition, the normalized growth was 0.779 under setting [26]; 0.946 under setting [27]; 0.828 (active) under setting [4]; 0.8 under setting [28]; 1 (S. cerevisiae strains, strain wild type, active compounds read low).
Consider `O=C(NNC(=O)c1ccccc1[N+](=O)[O-])c1ccc(Cl)cc1`, for which the normalized growth is 1.02 under setting [5]; 1.03 under setting [6]; 1.02 (S. cerevisiae deletion strains, locus YCL061C, strain MRC1, active compounds read low); 0.981 under setting [7]; 0.904 under setting [8]; 1.01 under setting [9]. Also, the normalized growth is 0.995 under setting [1]; 1.14 under setting [10]; 0.994 under setting [11]; 1 under setting [12]; 0.869 (active) under setting [13]; 0.991 under setting [14]. Also, the normalized growth was 1.01 (S. cerevisiae deletion strains, locus YKL190W, strain CNB1, active compounds read low); 1.03 under setting [15]; 1.01 under setting [16]; 1.05 under setting [17]; 1.01 under setting [18]; 1.02 under setting [19]. The normalized growth is 1.02 under setting [20]; 0.91 under setting [21]; 0.993 under setting [22]; 1.04 under setting [23]; 1.01 under setting [24]; 1.03 under setting [25]. Moreover, the normalized growth under setting [26] was 1.13, the normalized growth under setting [27] was 0.9, the normalized growth under setting [4] was 1.03 and the normalized growth under setting [28] was 1.16.
In the case of `CCOC(=O)CSc1nnc(-c2cc(C(C)(C)C)nn2Cc2cccc(C)c2)n1C1CCCCC1`, the normalized growth under setting [5] is 1.03; the normalized growth under setting [6] is 0.989; the normalized growth under setting [7] was 1.01; the normalized growth under setting [8] is 1; the normalized growth under setting [9] is 0.997; the normalized growth under setting [1] is 1.01. For the same compound, the normalized growth is, setting by setting: under setting [2], 0.993; under setting [10], 0.92; under setting [11], 0.986; under setting [12], 0.994; under setting [13], 0.994; under setting [14], 0.98. In addition, the normalized growth by setting is: under setting [15], 0.909; under setting [16], 0.99; under setting [17], 0.975; under setting [18], 0.901; under setting [19], 1.02; under setting [20], 0.998. Besides, the normalized growth is 1 under setting [21]; 1.02 under setting [22]; 1 under setting [23]; 0.994 under setting [24]; 0.987 under setting [25]; 1.03 under setting [27]. Besides, the normalized growth reads like this: under setting [4], 0.968; under setting [28], 1.01.
